# PubChem BioAssay AID720706 (Broad Institute, 2013)
# About 5,500 (1.6%) of roughly 350,000 compounds were called active.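 How the source made its calls: active means significant combined selectivity score with lowered wild-type GFP, culture density cut under 30%, mutant RFP and density less affected; inactive means any of these conditions unmet.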 The sample as a whole holds a higher share of actives than the screen did.
# Experiment: GFP drop in mixed WT/humanized-ribosome E. coli culture – GFP/RFP fluorescence, OD600, single point, bacterial rRNA inhibitor project, primary screen (AID 720706)
# Conditions: E. coli WT GFP vs humanized-ribosome RFP mutants, 24 h; GFP signal change (wild-type ribosome): stronger effect = lower value, DMSO median 0, no signal -100; OD600 change: measured here: OD600 growth, DMSO median 0, no signal -100; RFP signal change: measured here: RFP humanized mutant strains, DMSO median 0, no signal -100, concentration not given here
Compound,GFP signal change (wild-type ribosome),OD600 change [%],RFP signal change [%]
CN1c2ccc(-c3ccc(C#N)cc3)cc2[C@@H]2[C@@H](CCN2C(=O)C2CCCCC2)[C@H]1CO,-6.99% (inactive),-10.9,6.2
COc1ccccc1C(=O)NCCn1cc(SCC(=O)NCc2ccco2)c2ccccc21,-24.1% (active),-15.6,1.51
CO[C@H]1CN(C)C(=O)c2cc(NC(=O)c3cnccn3)ccc2OC[C@@H](C)N(CC2CC2)C[C@@H]1C,1.98% (inactive),-3.03,-2.31
Cc1snc(SCc2c(F)cccc2Cl)c1C#N,-4.85% (inactive),-10.8,-3.63
C/C=C/c1cnc2c(c1)C(=O)N([C@H](C)CO)C[C@H](C)[C@@H](CN(C)CC1CCOCC1)O2,7.65% (inactive),16.9,-1.32
Cc1ccc(SC(C)C(=O)NCc2ccc(F)cc2)cc1 (stereo not given),7.25% (inactive),3.19,-0.85
COc1cccc(NC(=O)N[C@H]2C=C[C@@H](CC(=O)Nc3ccc(-c4ccccc4)cc3)O[C@@H]2CO)c1,-12.2% (inactive),-10.6,2.22
CC1CN(S(=O)(=O)c2ccc(C(=O)Nc3sccc3C(N)=O)cc2)CC(C)O1 (stereo not given),-9.92% (inactive),0.73,-4.68
Cc1nc2ccc(NC(=O)C3CCCCC3)cc2s1,-1.32% (inactive),-0.83,-0.607
CC(C)=C1SC(N2CCN(c3ccc(C)c(Cl)c3)CC2)=NC1=O,-1.49% (inactive),-2.03,-2.71
S=C(NNC(=S)NC1CC2C=CC1C2)NC1CC2C=CC1C2 (stereo not given),-47.5% (active),-15.1,-13.4
CC(=O)Nc1cccc2c1O[C@@H](CN(C)C(C)=O)[C@@H](C)CN(C)C2=O,-0.3% (inactive),2.46,-0.39
O=C(O)c1[nH]c2ccccc2c1C(c1cccc(O)c1)c1c(C(=O)O)[nH]c2ccccc12,-25.6% (active),-18.5,8.53
C[C@H]1CCCCO[C@H](CN(C)Cc2ccccc2)[C@@H](C)CN([C@@H](C)CO)C(=O)c2cc(NS(C)(=O)=O)ccc2O1,2.67% (inactive),3.64,-3.91
CN1C(=O)c2cc(NC(=O)NC3CCCC3)ccc2OC[C@@H]2O[C@@H](CC(=O)O)CC[C@H]21,3.92% (inactive),5.14,-1.81
Cc1ccccc1OCCC(=O)OCC(=O)NC(C)c1ccccc1 (stereo not given),-11.5% (inactive),-7.58,0.763
C[C@@H](Nc1nc(-c2ccccc2)nc2c1oc1ccccc12)C(=O)O,-25.4% (active),-3.54,7.03
Cc1ccccc1-c1cc(C(=O)NCc2cccs2)n(CC2CC(c3cccnc3)=NO2)n1 (stereo not given),-17.6% (active),-10.9,5.68
CCc1noc(C)c1C(=O)OCC(=O)c1ccc(NC(=O)CC(C)C)cc1,-6.83% (inactive),-38.8,4.13
COc1ccc(N2CCN(C(=O)CCNC(=O)c3ccc(Br)cc3)CC2)cc1,4.67% (inactive),3.67,-1.33
